Test results reported in PubChem BioAssay (NCATS).
Records with an inconclusive call do not appear. Active and inactive are the calls of the source. Unless noted, calls follow the shape of the dose curve; as a rule, active = well fitted curve in either direction with a large enough effect (not every such curve was filed as active); inconclusive = small, poorly fitted or top-dose-only effect, or another doubt; inactive = flat fitted curve, though single readings scatter.

Columns and labels:
[1] = molecular target: Lysosomal acid glucosylceramidase (Homo sapiens) (UniProt P04062); assay: Glucocerebrosidase-p2 (AID 348; in the data active = potency below about 10 µM; also: potency is read from the fitted curve at half-maximal effect); settings: purified GBA, blue fluorogenic substrate, 40 min
Lysosomal acid glucosylceramidase (Homo sapiens), sequence (P04062 whole entry, looked up): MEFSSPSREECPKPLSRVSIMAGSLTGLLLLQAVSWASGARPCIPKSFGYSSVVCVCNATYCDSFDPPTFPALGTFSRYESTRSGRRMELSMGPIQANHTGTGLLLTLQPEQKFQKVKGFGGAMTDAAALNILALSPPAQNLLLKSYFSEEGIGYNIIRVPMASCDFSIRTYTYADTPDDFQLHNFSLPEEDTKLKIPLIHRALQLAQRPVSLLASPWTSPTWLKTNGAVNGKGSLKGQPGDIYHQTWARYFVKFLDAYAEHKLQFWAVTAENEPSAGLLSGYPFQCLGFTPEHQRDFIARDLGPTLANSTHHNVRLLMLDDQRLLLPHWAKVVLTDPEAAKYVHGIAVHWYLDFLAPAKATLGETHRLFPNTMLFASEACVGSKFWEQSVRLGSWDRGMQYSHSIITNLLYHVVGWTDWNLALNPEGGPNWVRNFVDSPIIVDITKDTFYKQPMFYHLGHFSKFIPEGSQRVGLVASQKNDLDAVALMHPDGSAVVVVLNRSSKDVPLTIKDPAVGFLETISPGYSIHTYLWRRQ
Summary of the method: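 Normal human glucocerebrosidase (0.2 nM) with blue fluorogenic substrate (80 uM final) in citrate/phosphate pH 5.9 with 10mM sodium taurocholate, 0.01% tween-20; 40 min RT, NaOH/glycine stop; fluorescence Ex 365/Em 440; AC50 from a titration from 0.6 nM upwards.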

[2] = AP1 Signaling Pathway (AID 357); settings: ME-180 AP-1-bla reporter, EGF-induced, beta-lactamase ratio, 5 h; at 7.69 µM (top of the series) unless noted; also: % is scaled to controls: 0 for no effect and ±100 for the full control effect
Summary of the method: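 ME-180 cells with beta-lactamase reporter under AP-1 response element, stimulated with EC50 EGF; compounds tested in titration series, 5 h at 37 °C. CCF4 substrate added 2.5 h at room temperature; 460/530 nm emission ratio gave %activity and AC50.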

[3] = NFAT Signaling Pathway (AID 444); settings: Jurkat NFAT-bla M1, carbachol, beta-lactamase ratio, 5 h; at 7.69 µM (top of the series) unless noted;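 also: carbachol stimulus at about its EC50 of 1 µM final; % is scaled to controls: 0 for no effect and ±100 for the full control effect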
Summary of the method: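 Jurkat cells with NFAT-driven β-lactamase reporter and co-expressed M1 receptor, stimulated with carbachol (final 1 uM, ~EC50), compound titration, 5 h at 37 °C. CCF4 loaded 1 h at RT; 460/530 nm ratio gave %activity and AC50.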

[4] = Stat Signaling Pathway (AID 446); settings: ME-180 SIE beta-lactamase reporter, IL-6 stimulated, 5 h; at 7.69 µM (top of the series) unless noted;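 also: ME-180 cervical cancer cells given 40 pM IL-6 alongside compound; SIE-controlled beta-lactamase reporter measured as 460/530 nm FRET emission ratio; % is scaled to controls: 0 for no effect and ±100 for the full control effect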
Summary of the method: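 Overnight-plated ME-180 cells bearing a STAT Inducible Element beta-lactamase reporter; 5 h co-exposure to compound and 40 pM IL-6; values normalized to 300 pM IL-6 and 125 nM JAK inhibitor controls.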

[5] = molecular target: Mitogen-activated protein kinase 10 (Mus musculus) (UniProt Q61831); assay: JNK3 AlphaScreen Assay (AID 530); settings: JNK3 lysate, c-Jun phosphorylation; series mostly up to 57.1 µM;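 also: kinase came from lysate of stimulated human HepG2 cells; signal reports phosphorylation of biotinylated GST-cJun 1-79 at Ser73 with 10 µM ATP; % is scaled to controls: 0 for no effect and ±100 for the full control effect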
Summary of the method: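 HepG2 lysate (IL-1b/TNFa pre-activated) + biotin-GST-cJun 1-79 + anti-pSer73 cJun; cpd titration, 15 min RT; ATP 10 uM start; Tris pH 7.6, MgCl2, DTT, vanadate; beads in EDTA buffer; AlphaScreen.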

[6] = molecular target: 3',5'-cyclic-AMP phosphodiesterase 4B (Homo sapiens) (UniProt Q07343); assay: qHTS Assay for Inhibitors of PDE-IV (AID 607; active = well fitted activation curve with a large enough effect in the main read-out, with a control signal flat, not every such curve was filed as active; also: % of control where 0% means no effect); settings: HEK293 ACTOne CNG channel cells, membrane potential fluorescence; series mostly up to 22.9 µM
3',5'-cyclic-AMP phosphodiesterase 4B (Homo sapiens), sequence (Q07343 whole entry, looked up): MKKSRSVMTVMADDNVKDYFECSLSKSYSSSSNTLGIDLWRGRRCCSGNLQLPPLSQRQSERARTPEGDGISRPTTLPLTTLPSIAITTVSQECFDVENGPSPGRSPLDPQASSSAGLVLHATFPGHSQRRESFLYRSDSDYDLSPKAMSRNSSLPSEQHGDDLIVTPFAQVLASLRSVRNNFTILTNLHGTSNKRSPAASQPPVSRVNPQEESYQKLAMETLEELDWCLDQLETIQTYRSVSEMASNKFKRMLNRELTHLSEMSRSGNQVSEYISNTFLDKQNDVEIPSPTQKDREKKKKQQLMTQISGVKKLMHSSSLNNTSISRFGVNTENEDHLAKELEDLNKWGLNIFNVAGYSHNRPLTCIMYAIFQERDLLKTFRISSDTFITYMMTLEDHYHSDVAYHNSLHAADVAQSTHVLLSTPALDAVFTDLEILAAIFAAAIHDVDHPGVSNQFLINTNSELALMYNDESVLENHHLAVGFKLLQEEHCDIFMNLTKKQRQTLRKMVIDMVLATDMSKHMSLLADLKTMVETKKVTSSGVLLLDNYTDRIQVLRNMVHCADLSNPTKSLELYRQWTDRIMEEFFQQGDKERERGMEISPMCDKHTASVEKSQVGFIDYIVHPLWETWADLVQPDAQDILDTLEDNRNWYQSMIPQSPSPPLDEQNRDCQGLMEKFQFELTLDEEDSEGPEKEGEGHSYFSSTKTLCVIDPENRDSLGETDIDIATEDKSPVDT
Summary of the method: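 Live HEK293 cells with a modified cyclic nucleotide-gated (CNG) channel report intracellular cAMP via membrane-potential dye fluorescence (ex 535/em 590 nm). Endogenous PDE-IV was targeted. Compounds were tested at up to 22.9 uM final; RO 20-1724 100 uM served as control.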

[7] = molecular target: Cytochrome P450 1A2 (Homo sapiens) (UniProt P05177); assay: p450-cyp1a2 (AID 410; calls by dose curve;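 also: -100% = full effect of reference inhibitor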); settings: recombinant CYP1A2, luciferin-ME demethylation, luminescence; series mostly up to 11.4 µM
Cytochrome P450 1A2 (Homo sapiens), sequence (P05177 whole entry, looked up): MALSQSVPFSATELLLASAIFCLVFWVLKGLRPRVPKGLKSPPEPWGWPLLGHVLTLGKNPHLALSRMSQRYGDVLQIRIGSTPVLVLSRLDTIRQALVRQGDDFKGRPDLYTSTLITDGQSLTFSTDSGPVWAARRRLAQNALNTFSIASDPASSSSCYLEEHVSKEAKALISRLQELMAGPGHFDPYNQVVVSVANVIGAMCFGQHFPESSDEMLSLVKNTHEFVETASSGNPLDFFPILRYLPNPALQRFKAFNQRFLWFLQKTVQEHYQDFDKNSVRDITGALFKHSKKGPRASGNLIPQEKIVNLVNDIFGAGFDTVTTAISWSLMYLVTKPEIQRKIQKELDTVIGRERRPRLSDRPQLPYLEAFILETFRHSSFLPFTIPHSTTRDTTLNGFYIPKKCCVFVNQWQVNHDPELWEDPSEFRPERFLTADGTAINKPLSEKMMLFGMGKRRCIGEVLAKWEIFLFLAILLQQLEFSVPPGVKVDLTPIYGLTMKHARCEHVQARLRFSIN
Summary of the method: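 Read-out is luminescence from luciferin produced by CYP1A2 demethylation of Luciferin-ME (100uM, at Km). Detection reagent stopped the 60 min NADPH-dependent reaction; signals were normalized to 57 uM furafylline.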

[8] = molecular target: Glucocorticoid receptor (Homo sapiens) (UniProt P04150); assay: GR-GFP Redistribution (AID 450;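 active = compounds whose dose series gives a full or clear partial fitted curve of increased nuclear translocation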; also: potency is read from the fitted curve at half-maximal effect); settings: U2OS GR-GFP nuclear translocation, laser cytometry, 2 h
Glucocorticoid receptor (Homo sapiens), sequence (P04150 whole entry, looked up, the tested form may be a part): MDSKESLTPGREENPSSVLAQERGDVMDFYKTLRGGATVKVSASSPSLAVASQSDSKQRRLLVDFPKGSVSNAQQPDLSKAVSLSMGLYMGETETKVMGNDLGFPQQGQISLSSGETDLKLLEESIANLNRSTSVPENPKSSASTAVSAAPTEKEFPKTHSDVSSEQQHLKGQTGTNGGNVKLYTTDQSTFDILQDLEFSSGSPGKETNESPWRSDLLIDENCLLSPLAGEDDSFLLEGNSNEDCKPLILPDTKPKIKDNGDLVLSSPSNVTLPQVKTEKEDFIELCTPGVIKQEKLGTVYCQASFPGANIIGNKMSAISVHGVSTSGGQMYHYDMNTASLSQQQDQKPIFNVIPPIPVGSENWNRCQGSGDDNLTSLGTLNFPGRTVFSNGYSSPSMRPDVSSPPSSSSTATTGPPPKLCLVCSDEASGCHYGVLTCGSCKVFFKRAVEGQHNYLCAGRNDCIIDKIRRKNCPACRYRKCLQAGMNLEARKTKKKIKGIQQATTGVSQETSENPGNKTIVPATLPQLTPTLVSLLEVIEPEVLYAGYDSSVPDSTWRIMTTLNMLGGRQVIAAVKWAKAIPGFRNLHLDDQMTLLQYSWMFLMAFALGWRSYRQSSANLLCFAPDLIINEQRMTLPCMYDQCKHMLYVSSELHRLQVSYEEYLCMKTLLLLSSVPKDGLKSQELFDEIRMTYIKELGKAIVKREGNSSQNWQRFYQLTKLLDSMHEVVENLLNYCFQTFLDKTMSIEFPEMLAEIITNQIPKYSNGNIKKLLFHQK

[9] = molecular target: Glucocorticoid receptor (Homo sapiens) (UniProt P04150); assay: GR-EFC Redistribution (AID 451; calls by dose curve; also: potency is read from the fitted curve at half-maximal effect); settings: CHO-K1 GR-EFC translocation, beta-gal luminescence, 2 h
Summary of the method: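 CHO-K1 cells expressing nuclear EA and GR-ED fragments of b-gal; compounds titrated up to 46 uM final, 2 h at 37 C. GR nuclear translocation read as complemented b-gal luminescence after 1 h RT detection.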

[10] = molecular target: Cytochrome P450 3A4 (Homo sapiens) (UniProt P08684); assay: qHTS Assay for Inhibitors and Substrates of Cytochrome P450 3A4 (AID 884; active = well fitted curve in the direction sought with a large enough effect; an effect the other way counts as inactive or inconclusive; also: % is scaled to controls: 0 for no effect and ±100 for the full control effect; nearly all actives have a fitted effect of over 50% in size); settings: recombinant CYP3A4, Luciferin-PPXE luminescence; series mostly up to 57.1 µM
Summary of the method: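 Luminescent readout of luciferin produced by CYP3A4 (20 nM) dealkylation of Luciferin-PPXE, 25 uM (its KM). NADPH-driven reaction ran 60 min at RT after 10 min compound preincubation; data scaled to 57 uM ketoconazole as 100% inhibition.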

[11] = molecular target: Cytochrome P450 2C9 (Homo sapiens) (UniProt P11712); assay: qHTS Assay for Inhibitors and Substrates of Cytochrome P450 2C9 (AID 883; active = well fitted curve in the direction sought with a large enough effect; an effect the other way counts as inactive or inconclusive; also: % is scaled to controls: 0 for no effect and ±100 for the full control effect; nearly all actives have a fitted effect of over 60% in size); settings: recombinant CYP2C9, luciferin-H luminescence, 60 min; series mostly up to 57.1 µM
Summary of the method: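 10nM CYP2C9 + 100uM Luciferin-H (=KM), 25mM KPO4; cpd 10 min 37C; NADPH regen, 60 min 37C; stop/detect with P450 Glo-Buffer 20 min; luminescence. Norm. to 57uM sulphaphenazole as full inhibition.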

[12] = molecular target: Cytochrome P450 2D6 (Homo sapiens) (UniProt P10635); assay: qHTS Assay for Inhibitors and Substrates of Cytochrome P450 2D6 (AID 891; active = well fitted curve in the direction sought with a large enough effect; an effect the other way counts as inactive or inconclusive;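 also: luciferin methyl ether substrate demethylated by CYP2D6 with NADPH regeneration; % is scaled to controls: 0 for no effect and ±100 for the full control effect; nearly all actives have a fitted effect of over 60% in size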); settings: recombinant CYP2D6, luciferin-ME EGE luminescence; series mostly up to 11.4 µM
Summary of the method: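 Luminescent read-out of luciferin formed by 5 nM human CYP2D6 demethylating 30 uM Luciferin-ME EGE (Km level) over 60 min at room temperature after NADPH regeneration addition. Data normalized to full inhibition by 1.43 uM quinidine.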

[13] = molecular target: Cytochrome P450 2C19 (Homo sapiens) (UniProt P33261); assay: qHTS Assay for Inhibitors and Substrates of Cytochrome P450 2C19 (AID 899; active = well fitted curve in the direction sought with a large enough effect; an effect the other way counts as inactive or inconclusive; also: % is scaled to controls: 0 for no effect and ±100 for the full control effect; nearly all actives have a fitted effect of over 60% in size); settings: recombinant CYP2C19, luciferin-H EGE luminescence; series mostly up to 11.4 µM
Cytochrome P450 2C19 (Homo sapiens), sequence (P33261 whole entry, looked up): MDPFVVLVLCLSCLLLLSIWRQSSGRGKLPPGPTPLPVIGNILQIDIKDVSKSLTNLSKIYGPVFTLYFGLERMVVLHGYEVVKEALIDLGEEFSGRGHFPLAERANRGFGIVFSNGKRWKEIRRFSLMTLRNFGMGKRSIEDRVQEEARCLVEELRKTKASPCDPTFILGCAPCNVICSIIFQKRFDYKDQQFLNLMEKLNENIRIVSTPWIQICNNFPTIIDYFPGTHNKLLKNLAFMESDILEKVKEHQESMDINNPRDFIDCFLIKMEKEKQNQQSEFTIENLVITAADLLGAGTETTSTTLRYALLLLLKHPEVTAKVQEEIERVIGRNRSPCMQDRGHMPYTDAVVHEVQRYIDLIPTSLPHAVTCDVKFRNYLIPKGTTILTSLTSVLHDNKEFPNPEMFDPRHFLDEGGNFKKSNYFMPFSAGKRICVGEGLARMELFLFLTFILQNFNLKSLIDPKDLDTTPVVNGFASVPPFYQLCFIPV
Summary of the method: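 Luminescent read-out of luciferin formed from Luciferin-H EGE (10uM, equal to KM). Enzyme 5nM in 50mM KPO4; compound added, 10 min at 37C, then NADPH regenerating system for 60 min at 37C. Full inhibition defined by 57uM ketoconazole.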

[14] = qHTS Assay for Identification of Small Molecule Antagonists for NFkB Signaling Pathway (AID 895; active = well fitted inhibition curve with a large enough effect in the signal ratio, with a control signal flat, not every such curve was filed as active; the % refers to the signal ratio; also: % is scaled to controls: 0 for no effect and ±100 for the full control effect); settings: NFkB beta-lactamase reporter cells, FRET ratio 460/530; series mostly up to 38.3 µM
Summary of the method: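 ME-180 NFkB-bla cells (beta-lactamase under NFkB response element), plated overnight, treated with compound then 10 pM TNF alpha (about EC50) for 5 hrs at 37 C. LiveBLAzer FRET read at 460/530 nm emission, 405 nm excitation.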

[15] = qHTS Assay for Identification of Small Molecule Agonists for Thrombopoietin (TPO) Signaling Pathway (AID 917; active = well fitted curve in the direction sought with a large enough effect; an effect the other way counts as inactive or inconclusive; also: % is scaled to controls: 0 for no effect and ±100 for the full control effect); settings: TPO signaling pathway reporter cells, agonist qHTS; series mostly up to 38.5 µM
Summary of the method: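 Stimulation at the TPO EC50 (26 pM final) was used to detect activators. Ba/F3 mouse cells bearing human TPO receptor and a luciferase reporter under the Glycoprotein IIb promoter were exposed to compounds for 24 hrs at 37 C.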

[16] = molecular target: Muscarinic acetylcholine receptor M1 (Rattus norvegicus) (UniProt P08482); assay: qHTS Assay for Antagonists of Acetylcholine Muscarinic M1 Receptor: Kinetic Measurement of Intracellular Calcium Response (AID 943; active = well fitted curve in the direction sought with a large enough effect; an effect the other way counts as inactive or inconclusive;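 also: Fluo-4 calcium signal as peak divided by basal fluorescence over 4 min; nearly all actives have a fitted effect of over 75% in size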); settings: M1-expressing cells, kinetic intracellular calcium fluorescence; series mostly up to 35.3 µM
Muscarinic acetylcholine receptor M1 (Rattus norvegicus), sequence (P08482 whole entry, looked up): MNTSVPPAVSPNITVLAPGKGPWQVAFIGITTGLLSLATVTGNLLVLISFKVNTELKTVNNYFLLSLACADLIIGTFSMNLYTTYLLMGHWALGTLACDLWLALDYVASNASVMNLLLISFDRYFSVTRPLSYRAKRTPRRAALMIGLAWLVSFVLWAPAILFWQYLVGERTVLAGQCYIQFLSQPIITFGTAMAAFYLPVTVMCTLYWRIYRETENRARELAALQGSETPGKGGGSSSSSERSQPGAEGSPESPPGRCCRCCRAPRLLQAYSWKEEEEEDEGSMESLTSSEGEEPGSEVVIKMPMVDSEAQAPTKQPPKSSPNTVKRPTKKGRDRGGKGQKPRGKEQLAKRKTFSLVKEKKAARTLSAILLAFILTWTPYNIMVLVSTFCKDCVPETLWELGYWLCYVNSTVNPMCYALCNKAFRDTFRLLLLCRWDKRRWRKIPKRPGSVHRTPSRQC
Summary of the method: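 Quantitative HTS in CHO-M1 (rat receptor) cells: 10 min compound exposure ahead of 100 nM carbachol, Fluo-4 fluorescence followed 4 min, value expressed as peak-to-basal ratio.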

[17] = molecular target: Muscarinic acetylcholine receptor M1 (Rattus norvegicus) (UniProt P08482); assay: qHTS Assay for Antagonists of Acetylcholine Muscarinic M1 Receptor: Measurement of IP-One Response (AID 944; active = well fitted curve in the direction sought with a large enough effect; an effect the other way counts as inactive or inconclusive; also: nearly all actives have a fitted effect of over 75% in size); settings: CHO-M1 cells, IP-One HTRF, antagonist mode; series mostly up to 46.1 µM
Summary of the method: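 Antagonism was measured as loss of carbachol-driven (EC80) IP1 accumulation in CHO cells carrying rat M1, using a homogeneous IP-One TR-FRET kit read at 620 and 665 nm.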

[18] = molecular target: Pyruvate kinase (Leishmania mexicana) (UniProt Q27686); assay: qHTS Validation Assay for Inhibitors of Leishmania Mexicana Pyruvate Kinase (AID 945; active = well fitted curve in the direction sought with a large enough effect; an effect the other way counts as inactive or inconclusive;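 also: 0% = DMSO only neutral control wells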); settings: purified L. mexicana pyruvate kinase, enzyme activity, E451W mutant enzyme; series mostly up to 57.5 µM
Pyruvate kinase (Leishmania mexicana), sequence (Q27686 2-499 E452W): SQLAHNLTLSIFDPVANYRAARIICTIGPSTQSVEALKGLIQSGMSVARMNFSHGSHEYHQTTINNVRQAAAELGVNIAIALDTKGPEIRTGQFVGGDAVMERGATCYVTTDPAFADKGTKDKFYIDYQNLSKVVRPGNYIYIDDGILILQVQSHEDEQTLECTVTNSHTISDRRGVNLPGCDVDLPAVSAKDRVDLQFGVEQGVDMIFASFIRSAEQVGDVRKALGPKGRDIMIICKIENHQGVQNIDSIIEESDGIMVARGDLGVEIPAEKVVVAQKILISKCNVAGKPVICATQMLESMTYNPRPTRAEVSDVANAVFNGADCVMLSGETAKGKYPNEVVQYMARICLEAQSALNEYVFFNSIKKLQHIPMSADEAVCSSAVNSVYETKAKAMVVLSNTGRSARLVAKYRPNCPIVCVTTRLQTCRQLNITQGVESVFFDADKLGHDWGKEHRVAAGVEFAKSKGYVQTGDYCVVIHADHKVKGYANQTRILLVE
Summary of the method: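 Eight-point qHTS titrations; enzyme 0.2 nM LmPYK (E451W mutant); substrates 0.5 mM PEP, 0.1 mM ADP; 7 mM MgCl2; 1 h room temperature; PKLight luminescence normalized to neutral control.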

[19] = molecular target: Pyruvate kinase PKM (Homo sapiens) (UniProt P14618); assay: qHTS Assay for Activators of Human Muscle Pyruvate Kinase (AID 954; active = well fitted curve in the direction sought with a large enough effect, not every such curve was filed as active;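 also: 0% = uninhibited enzyme and -100% = no enzyme or full thiadiazolimine inhibition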); settings: purified human muscle pyruvate kinase, luciferase-coupled luminescence, 1 h; series mostly up to 57.5 µM
Pyruvate kinase PKM (Homo sapiens), sequence (P14618 whole entry, looked up): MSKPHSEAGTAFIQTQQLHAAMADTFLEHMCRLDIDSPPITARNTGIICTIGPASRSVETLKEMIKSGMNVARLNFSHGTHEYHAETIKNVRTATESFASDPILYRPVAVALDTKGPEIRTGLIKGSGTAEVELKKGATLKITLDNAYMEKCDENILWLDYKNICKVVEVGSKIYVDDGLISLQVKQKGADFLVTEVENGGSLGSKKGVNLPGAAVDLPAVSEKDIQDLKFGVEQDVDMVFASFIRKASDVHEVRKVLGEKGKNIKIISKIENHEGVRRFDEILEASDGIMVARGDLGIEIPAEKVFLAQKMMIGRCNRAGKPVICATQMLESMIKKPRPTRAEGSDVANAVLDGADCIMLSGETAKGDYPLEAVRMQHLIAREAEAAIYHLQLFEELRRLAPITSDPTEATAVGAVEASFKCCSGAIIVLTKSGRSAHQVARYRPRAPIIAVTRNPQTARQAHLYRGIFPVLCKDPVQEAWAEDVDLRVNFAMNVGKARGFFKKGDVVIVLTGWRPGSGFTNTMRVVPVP
Summary of the method: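 Screening used highly purified human pyruvate kinase M2 under submaximal activity, with PEP at its Km and ADP below Km. After an hour at room temperature, ATP was read by luciferase luminescence.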

[20] = molecular target: Alpha-galactosidase A (Homo sapiens) (UniProt P06280); assay: Counterscreen for Glucocerebrosidase Inhibitors: qHTS Assay for Human alpha-Galactosidase at pH 4.5 (AID 992; active = well fitted curve in the direction sought with a large enough effect; an effect the other way counts as inactive or inconclusive; also: 0% is about no effect); settings: purified enzyme, fluorogenic substrate; series mostly up to 76.9 µM
Alpha-galactosidase A (Homo sapiens), sequence (P06280 whole entry, looked up): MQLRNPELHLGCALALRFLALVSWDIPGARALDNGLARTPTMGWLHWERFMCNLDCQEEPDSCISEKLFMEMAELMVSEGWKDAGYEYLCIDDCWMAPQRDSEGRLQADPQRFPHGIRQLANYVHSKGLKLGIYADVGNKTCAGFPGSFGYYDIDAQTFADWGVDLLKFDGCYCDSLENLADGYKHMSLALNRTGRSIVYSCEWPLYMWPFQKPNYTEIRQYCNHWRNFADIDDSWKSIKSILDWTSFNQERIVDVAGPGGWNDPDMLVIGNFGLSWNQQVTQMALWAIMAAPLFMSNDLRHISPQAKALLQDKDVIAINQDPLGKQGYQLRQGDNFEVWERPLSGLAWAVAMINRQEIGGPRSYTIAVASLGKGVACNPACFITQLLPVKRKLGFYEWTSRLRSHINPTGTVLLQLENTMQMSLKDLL
Summary of the method: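 Each compound is preincubated briefly with 2 nM enzyme before substrate addition (80 uM); plates then sit 20 min at ambient temperature, are quenched with 1M NaOH/1M glycine, and read fluorometrically.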

[21] = molecular target: alpha-glucosidase (Oryza sativa, rice) (UniProt Q653V4); assay: Counterscreen for Glucocerebrosidase Inhibitors: qHTS Assay for Rice alpha-Glucosidase at pH 5.0 (AID 997; active = well fitted curve in the direction sought with a large enough effect; an effect the other way counts as inactive or inconclusive;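 also: 0% = full activity with enzyme and -100% = basal without enzyme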); settings: rice alpha-glucosidase enzyme activity; series mostly up to 76.9 µM
Summary of the method: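 Endpoint fluorogenic assay at pH 5.0: compounds (0.7 nM to 77 uM) titrated against 4 nM rice enzyme and 400 uM 4-MU-alpha-glucoside for 20 min at room temperature; NaOH/glycine stop, read ex 365/em 440 nm, Hill-fitted AC50.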

CC[C@@H]1[C@@H]2Cc3ccc(O)cc3[C@@]1(CC)CCN2C
inactive: Potency [1] > 11.4 µM | activity change, negative = inhibition [2] -9.39% | activity change, negative = inhibition [3] 17.1% | activity, negative = inhibition [4] 2.87% | activity change, negative = inhibition [5] 2.22% [at 11.4 µM] | outcome [6]

C[C@H]1CC[C@@]2(NC1)O[C@@H]1C[C@@H]3[C@@H]4CC=C5C[C@@H](O)CC[C@]5(C)[C@@H]4CC[C@]3(C)[C@H]1[C@@H]2C
inactive: Potency [1] > 11.4 µM | Potency [7] | activity change, negative = inhibition [3] 24.2% | activity, negative = inhibition [4] 7.42% | Potency [8] > 46 µM | Potency [9] > 9.22 µM | activity change, negative = inhibition [5] -0.366% [at 11.4 µM] | outcome [6] | activity change, negative = inhibition [10] 33.7% [at 11.4 µM]

N[C@H](Cn1cc(I)c(=O)[nH]c1=O)C(=O)O
inactive: activity change, negative = inhibition [2] 10.7% [at 38 µM] | Potency [7] | activity change, negative = inhibition [3] -6.62% [at 38 µM] | activity, negative = inhibition [4] -6.5% [at 38 µM] | Potency [8] > 46 µM | Potency [9] > 46 µM | Potency [5] | outcome [6] | Potency [11] | Potency [12] | Potency [13]

CC(C)C[C@H](NP(=O)(O)O[C@@H]1O[C@@H](C)[C@@H](O)[C@@H](O)[C@H]1O)C(=O)N[C@@H](Cc1c[nH]c2ccccc12)C(=O)O
inactive: activity change, negative = inhibition [2] 5.95% [at 38 µM] | Potency [7] | activity change, negative = inhibition [3] 9.26% [at 38 µM] | activity, negative = inhibition [4] 14.9% [at 38 µM] | Potency [8] > 46 µM | Potency [9] > 46 µM | Potency [5] | outcome [6] | Potency [14] | outcome [15] | Potency [16] | Potency [17] | outcome [18] | outcome [19] | outcome [20] | outcome [21]
